Vaccinia mCherry = inhibitors of vaccinia virus infection (mCherry reporter signal). 310,000 compounds, 0.63% hits. Vaccinia virus mCherry reporter infection, fluorescence. AID 720579. Potency, µM (highest dose often 36.5 µM), without a hit: at the highest dose activity change, negative = inhibition, most hits filed as inhibitors; calls by dose curve; tested in A549 cells; further: nearly all actives have a fitted effect of over 35% in size
AMA1-RON2 inh = inhibitors of Plasmodium falciparum AMA1-RON2 interaction; AlphaScreen AMA1-biotinylated RON2 peptide binding; Potency, µM (titrated, usually from 58.2 µM), without a hit: at the top dose activity change, negative = inhibition, usual class: inhibitors; 360,000 compounds, 0.2% hits; AID 720542;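 further: 0% = vehicle wells and -100% = peptide control; nearly all actives have a fitted effect of over 45% in size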
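AMA1 (3D7) with his tag at 25 nM final met compounds first, then biotinylated RON2 peptide at 25 nM; detection used donor plus acceptor beads, 10 µg/mL apiece, read by AlphaScreen after 30 min at room temperature.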
Pf growth 48h = P. falciparum growth inhibition at 48 hours (one generation); P. falciparum luciferase growth in erythrocytes, 48 h; Potency, µM (doses to about 28.7 µM), for inactives: at the highest dose activity change, negative = inhibition, usual class: inhibitors; 310,000 compounds, 5.9% hits
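Here the parasites carry a stable luciferase gene and grow inside erythrocytes in Albumax-based RPMI medium with compound for one erythrocytic cycle. Activity is scored as loss of luminescent signal.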
Pf growth 96h = P. falciparum growth inhibition at 96 hours | P. falciparum luciferase reporter growth, 96 h | Potency, µM (series often up to 28.7 µM), without a hit: top-dose activity change, negative = inhibition, most hits filed as inhibitors | 320,000 compounds, 6.9% hits | AID 504834
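Erythrocytes infected with luciferase-expressing P. falciparum were dispensed at 2% hematocrit and 0.05% parasitemia (final), then incubated with compounds 96 hours at 37 C in 5% CO2. Luminescence after detection reagent addition reported growth.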
VACV Venus inh = inhibitors of vaccinia virus (Venus reporter). Vaccinia virus Venus reporter expression, fluorescence. Potency, µM (series often up to 36.5 µM), for the others: at the top dose activity change, negative = inhibition, most hits filed as inhibitors. 330,000 compounds, 0.46% hits; calls by dose curve; tested in A549 cells; further: nearly all actives have a fitted effect of over 30% in size
* hit, by the source's call; i = inactive; ? = inconclusive; · = no result shown; [ ] = dose if it differs, or a comment. Shown are actives, neighbours in structure and some others; about 8.7% of the full set was active somewhere. Unless noted, the call rests on the fitted dose curve; in most records, active means well fitted curve in the direction sought with a large enough effect; inconclusive means small, poorly fitted or top-dose-only effect, or another doubt; inactive means no such curve, though single readings can be large; an effect the other way counts as inactive or inconclusive. Unless noted, on the % scale 0 is the no-effect control and ±100 the full control effect; potency means the concentration at half of the fitted maximal effect.

SMILES	Vaccinia mCherry	AMA1-RON2 inh	Pf growth 48h	Pf growth 96h	VACV Venus inh
CCc1ccccc1N1CC(c2nc3ccccc3n2Cc2cccc(C)c2)CC1=O (configuration not stated)	-19%	·	·	·	-19%
COc1cccc2c1C(=O)c1c(O)c3c(c(O)c1C2=O)C[C@](O)(C(C)=O)C[C@H]3O[C@@H]1C[C@@H](N)[C@@H](O)[C@@H](C)O1	44%	-7%	0.93µM*	1.2µM*	481%
Cc1cc(C)c2nc(SCC(=O)Nc3ccc(S(=O)(=O)N4CCCC4)cc3)c(C)cc2c1	·	18%	9.3µM*	·	·
CCCCC(CC)C(=O)Nc1ncc([N+](=O)[O-])s1 (configuration not stated)	10µM*	16%	15%	6%	?
O=C(c1cccn2c(=O)c3cc(Cl)ccc3nc12)N1CCN(Cc2ccc3c(c2)OCO3)CC1	·	6%	?	-4%	·
CC1CCCCN1Cc1ccc(N)cc1 (configuration not stated)	·	2%	-7%	0.1µM*	·
Cc1cc(C)c(S(=O)(=O)c2ccccc2C(=O)O)c(C)c1	·	3%	7%	-5%	·
Cc1cc(C)cc(N2C(=O)c3nccnc3C2=O)c1	i	6%	13%	12µM*	-3%
CCCC(=O)c1cc(F)c(N2CCN(S(=O)(=O)c3ccccc3)CC2)cc1C	-23%	13%	?	74%	-21%
CC(=O)Nc1ccc(N2CCN(Cc3ccccc3)CC2)cc1	·	-10%	-1%[0.00184 µM]	-2%	·
O=[N+]([O-])c1ccc(S(=O)(=O)NCC(c2cccnc2)N2CCc3ccccc32)cc1 (configuration not stated)	0%	-21%	12µM*	15µM*	-9%
CC(C)(C)c1ccc(C2CC2C(=O)N/N=C\c2ccc[nH]2)cc1 (configuration not stated)	?	-10%	?	13%	4µM*
COc1cccc2cc(C(=O)OCC(=O)N3CC(C)OC(C)C3)c(=O)oc12 (configuration not stated)	-14%	-6%	·	·	1%
CSc1ccccc1NC(=O)COc1ccc(S(=O)(=O)N2CCCC2)cc1	·	-1%	13µM*	?	·
O=C(N/N=C/c1ccc(Br)s1)c1ccc([N+](=O)[O-])cc1	-22%	11%	2.1µM*	-11%	-20%
C=CCNc1nc(NCc2ccc(NC(C)=O)cc2)c2sc(-c3ccccc3)cc2n1	-5%	-19%	·	·	16µM*
CSc1cccc(NC(=O)c2cccc(N3CCCS3(=O)=O)c2)c1	-11%	·	·	·	-15%
CO[C@H]1C=CO[C@@]2(C)Oc3c(C)c(O)c4c(O)c(c5c(nc6cc(C)ccn65)c4c3C2=O)NC(=O)/C(C)=C\C=C[C@H](C)[C@H](O)[C@@H](C)[C@@H](O)[C@@H](C)[C@H](OC(C)=O)[C@@H]1C	-5%	·	·	·	-27%
Cc1c(NC(=O)c2ccc(Cl)cc2)cc(C(C)C)c(O)c1S(=O)(=O)c1ccc(Cl)cc1	9%	·	·	·	-5%
CC(C)(C)c1ccc(Oc2ccc(NC(=O)c3ccco3)cn2)cc1	·	-1%	2.1µM*	8.3µM*	·
O=C(NCCCO)c1cc2c(cn1)[nH]c1ccccc12	·	29%	63%	69%	·
CCOc1ccc(CNc2ccc(N3CCCC3)cc2)cc1	10%	?	1.9µM*	-28%	12%
Cc1ccc(-c2nc(C)c(CCNC(=O)C(=O)Nc3ccc(C)c(Cl)c3)s2)cc1	-27%	·	·	·	-22%
Cc1cc(C)cc(NC(=O)CSCc2cc(=O)c3ccc(C)c(C)c3[nH]2)c1	8%	·	·	·	5%
CCCC(=O)NC1CCCc2c1cnn2-c1ccc(C)c(C)c1 (configuration not stated)	·	1%	7%	3.3µM*	·
SMILES	Vaccinia mCherry	AMA1-RON2 inh	Pf growth 48h	Pf growth 96h	VACV Venus inh
COc1ccc(CNS(=O)(=O)c2cc(Br)cc3c2N(C(C)=O)C(C)C3)cc1 (configuration not stated)	-10%	-4%	-8%	4.1µM*	-4%
COc1cc(NC(=O)c2ccc(Br)o2)ccc1NC(=O)c1ccccc1Cl	-7%	-2%	10µM*	·	?
CCC1(c2ccccc2)NC(=O)N(CC(=O)Nc2cc(Cl)ccc2N2CCN(C)CC2)C1=O (configuration not stated)	·	104%	12µM*	?	·
Cc1ccc(Nc2nc3ccc(Cl)cc3n3cnnc23)cc1F	1%	15%	10µM*	?	-6%
C#CCOCCOCCOCCNc1nc(N2CCN(C(=O)C([C@@H](C)O)n3cc([C@@H](N)CCCCN)nn3)CC2)nc(N2CCN(C(=O)[C@H](CCCCN)n3cc([C@@H](N)[C@H](C)CC)nn3)CC2)n1 (some centres not stated)	i	17%	·	·	-13%
CCOC(=O)c1noc2nc(C)n(CC(=O)Nc3ccc(OC)c(Cl)c3)c(=O)c12	-7%	·	·	·	5%
C=CCNc1ncnc2c1[nH]c1ccccc12	·	-3%	13µM*	?	-18%
O=S(=O)(NCC(c1cccnc1)N1CCc2ccccc2C1)c1ccccc1 (configuration not stated)	i	-2%	-12%	50%	-4%
CCCn1c(=N)n(CCOc2ccc(OC)cc2)c2ccccc21	-9%	-17%	15µM*	·	-21%
CCOc1ccc(NC(=O)CN(Cc2ccccc2)S(=O)(=O)c2ccc3nc(C)sc3c2)cc1	-10%	·	·	·	-12%
COc1cccc2c1C(=O)c1c(O)c3c(c(O)c1C2=O)C[C@@](O)(C(=O)CO)C[C@@H]3O[C@H]1C[C@H](N)[C@H](OC2CCCCO2)[C@H](C)O1 (some centres not stated)	311%	·	3.8µM*	4.3µM*	441%
Cc1ccc2[nH]c(C(=O)N/N=C/c3ccccc3O)c(C)c2c1	3.5µM*	43%	2.3µM*	4.7µM*	?
C[CH2][Hg][S]c1ccccc1C(=O)O	?	45%	1.9µM*	1.2µM*	11µM*
Cc1ccccc1NS(=O)(=O)c1ccc(NC(=O)c2nc3ncccn3n2)cc1	-2%	10%	·	?	-21%
CC(=O)C1=C(c2ccccc2)NC(=S)NC1c1ccc(O)c(O)c1 (configuration not stated)	-11%	?	-4%[5.75 µM]	13µM*	-11%
CC(=O)N1c2c(cc(Br)cc2S(=O)(=O)N2CCN(C(=O)c3ccco3)CC2)CC1C (configuration not stated)	-19%	-3%	10µM*	·	-10%
COc1ccc(Br)cc1CNC(=O)CCSCc1ccc(C)cc1	-14%	·	·	·	-9%
Nc1nc(NCCCN2CCOCC2)nc(Nc2ccc(Cl)cc2)c1[N+](=O)[O-]	-2%	-16%	?	-13%	-3%
O=[N+]([O-])c1ccc(-c2nc(NCc3cccnc3)c3ccccc3n2)cc1	·	2%	1%	15µM*	·
CCCOc1ccc(Oc2nc(NC)nc(N3CCOCC3)n2)nn1	-11%	·	·	·	-9%
CN1CCN(c2ccc(Cl)cc2NC(=O)C2COc3ccccc3O2)CC1 (configuration not stated)	·	-8%	8.3µM*	2.3µM*	·
Cc1cc(Br)c(OCc2ccc(C(=O)N/N=C/c3ccc[nH]3)cc2)c(Br)c1	·	61%	2.6µM*	10µM*	·
CCOC(=O)c1c(C)[nH]c(C)c1S(=O)(=O)Nc1ccc(CN2CCCCC2)cc1	·	-8%	?	5.9µM*	·
CC1Cc2cc(S(=O)(=O)NCc3ccc(Cl)cc3)ccc2N1C(=O)C1CCC1 (configuration not stated)	-10%	·	·	·	-15%
Fc1ccc2[nH]c(-c3cccs3)cc2c1	-11%	·	·	·	-11%
